# Rows were chosen to be rich in hits. Some 12% of all compounds tested hit in one or more screens of this group.
# PLAP act = activates human placental alkaline phosphatase | P05187 | purified PLAP enzyme, luminescent substrate read-out; hits give high values | activation fold at 20 µM | actives 1.2% (n = 96,000); in the data active means activation fold above about 2
# PostGolgi yeast = growth inhibition of a yeast mutant, post-Golgi transport screen; inhibition, % at 10 µM; actives 0.9% (n = 98,000); AID 739; post-Golgi transport phenotypic cell assay;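 further: yeast cells grown in 1536-well plates; yeast grown about 18 h at 30C before absorbance read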
# PostGolgi ctrl = yeast control strain growth, post-Golgi counter-screen; efflux-deficient yeast background strain, growth absorbance A615, 16 h; inhibition, % at 10 µM; AID 738; actives 5% (n = 98,000)
# Cav3 T inh = human Cav3.2 channel inhibition, primary screen; O95180; Cav3.2-expressing cells, Fluo-4 calcium fluorescence FDSS; hits give low values; B-score at 10 µM; actives 4% (n = 100,000);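 active means single-dose well whose peak fluorescence ratio is a statistical outlier from its plate by either plate-standardised score or position-corrected B-score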
# hDAT+cocaine = modulates human dopamine transporter uptake under cocaine; actives 1.3% (n = 110,000); LLC-PK1 hDAT cells, [14C]-dopamine uptake with cocaine IC80; actives deviate in either direction; B-score at 10 µM;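 active means Z score or B-score, a plate-position-corrected score, falls beyond the plate's 99.7% confidence bounds, in either direction; inactive means both scores lie inside the 99.7% bounds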;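 further: scored against the spread of the other compound wells on the same plate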
# D1 allo mod = allosteric modulators of human D1 dopamine receptor; HEK293 D1, CRE-luciferase, dopamine EC30 potentiation; actives deviate in either direction; B-score at 10 µM; actives 5.9% (n = 58,000);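 active means luminescence count or its row- and column-corrected plate score outside the 99.7% band of the plate's sample wells, on either side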
# Target sequence (P21728 whole entry, looked up): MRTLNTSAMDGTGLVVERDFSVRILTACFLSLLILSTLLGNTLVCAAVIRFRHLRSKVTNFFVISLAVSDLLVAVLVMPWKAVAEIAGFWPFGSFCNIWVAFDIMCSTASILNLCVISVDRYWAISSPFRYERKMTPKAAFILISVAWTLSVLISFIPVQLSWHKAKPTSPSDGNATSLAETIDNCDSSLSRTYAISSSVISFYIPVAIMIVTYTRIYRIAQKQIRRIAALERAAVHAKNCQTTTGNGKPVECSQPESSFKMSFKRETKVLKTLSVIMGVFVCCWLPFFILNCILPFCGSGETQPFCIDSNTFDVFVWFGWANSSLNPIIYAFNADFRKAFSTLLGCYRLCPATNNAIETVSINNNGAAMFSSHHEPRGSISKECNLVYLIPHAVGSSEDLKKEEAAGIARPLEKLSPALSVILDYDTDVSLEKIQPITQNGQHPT
# * marks the source's active call; other numbers are inactive results; / = not tested or not shown. Unless noted, no stated cut-off is given here; in the data, active means inhibition above about 30%; inactive means the rest.
SMILES,PLAP act,PostGolgi yeast,PostGolgi ctrl,Cav3 T inh,hDAT+cocaine,D1 allo mod
Cc1nn(C(=O)c2ccco2)c(C)c1Sc1ccc([N+](=O)[O-])cc1,1.2,9,7,/,-0.29,/
Cc1ccc(C(C)C)c(OCC(=O)Nn2c(C)nc3ccccc3c2=O)c1,1.2,-1,13,-5*,0.96,/
O=C(NCc1ccco1)c1cc2n(n1)C(C(F)(F)F)CC(c1ccc(F)cc1)N2 (stereo not drawn),1,-3,5,-0.021,-0.64,-1.4
CCCOc1ccc(C2C(C(=O)OC)=CN(CCOC)C=C2C(=O)OC)cc1,2.1*,0,14,-1.3,0.5,-1.3
CCOC(=O)/C(C#N)=C1/C=Nc2ccccc2N1,1,-3,41*,0.45,-0.39,1.7
O=C(c1ccc(Br)o1)N1CCN=C1SCc1cccnc1,1.1,-3,0,1.3,2.4*,1
O=C1[C@H](CC[C@H](O)c2ccc(F)cc2)[C@@H](c2ccc(O)cc2)N1c1ccc(F)cc1,/,/,/,-4.1*,1.5,/
COc1cccc(C(O)c2nc3ccccc3n2C(C)C)c1 (stereo not drawn),2.4*,-2,-2,-1.9,0.24,/
Cc1n[nH]c(=S)n1/N=C/c1ccc(-c2ccccc2[N+](=O)[O-])o1,2*,-3,18,0.075,-0.051,/
C=C(C)Cn1c(-c2ccccc2)nc2ccccc21,0.9,-3,14,-4.1*,0.029,0.52
O=C(Nc1ccc2ccccc2c1)c1cnccn1,1.1,-1,0,0.0032,-0.1,-2*
O=C(NCc1nc2ccccc2[nH]1)C1=C[C@@H](c2ccccc2)C[C@@H](OCCCCO)O1,/,/,/,-1.6,3.2*,/
CCOC(=O)C1CCN(Cc2ccc(O)c3ncccc23)CC1,1.8,-10,15,-0.34,1.3,-0.54
O=C(CN1CCC(C(=O)c2ccc(F)cc2)CC1)Nc1ccccc1,0.9,3,16,-1.3,0.51,-2.7
O=C1O/C(=C/C(=O)N2CCOCC2)c2ccccc21,/,/,/,0.16,0.31,/
Cc1cccc(NC(=S)NNC(=O)CCn2cc(C)cn2)c1,1.9,-3,2,0.25,0.35,/
CNc1nc(SC)nc2ccsc12,1,-11,9,-0.027,-1.3,/
Cn1c(N)c(C(=O)c2cc(-c3ccccn3)nc3ccccc23)c(=O)[nH]c1=O,2*,10,-12,0.98,/,3
CCOc1ccc(C(=O)c2cc([N+](=O)[O-])ccc2Cl)cc1,0.9,-1,5,-1.1,-1.7,/
CC1c2nc3ccccc3n2C(CC(=O)NCc2ccccn2)C(=O)N1Cc1ccccc1 (stereo not drawn),1.4,-27,6,0.72,0.064,-0.4
Cc1cccc(N2CCN(Cc3oc(CO)cc(=O)c3O)CC2)c1C,2.2*,9,-3,1.1,-0.00011,/
CC(=O)c1c(O)cc(O)c(C(C)=O)c1O,/,/,/,-5.4*,-0.18,/
CC1Cc2ccccc2N1C(=O)c1cc2c(=O)n3ccccc3nc2n1C (stereo not drawn),1,-4,14,-0.0073,0.14,-2.1
CCCCSc1nc2ccccc2n1CC(=O)O,/,/,/,/,1.1,/
CC1CCN(CC(=O)N2c3ccccc3CCc3ccccc32)CC1,/,/,/,1.4,1.1,0.54
SMILES,PLAP act,PostGolgi yeast,PostGolgi ctrl,Cav3 T inh,hDAT+cocaine,D1 allo mod
CCOC(=O)N1CCC(N2CC34C=CC(O3)C(C(=O)O)C4C2=O)CC1 (stereo not drawn),1.2,-1,-2,-0.37,0.00088,-0.021
O=C(c1cc2ccccc2o1)N1CCN(c2ccccc2Cl)CC1,1.1,1,40*,-2.6,0.3,-0.023
S=C(Nc1ccccc1)N1CCCCCC1,1,-5,1,0.15,-8.4*,/
Cc1ccc(-c2nc(SCC(N)=O)c(C#N)c3c2CCCC3)cc1,0.9,7,44*,-0.64,0.59,/
CCc1ccc(OCC(=O)NCCOc2ccccc2)cc1,0.9,-6,5,-4.4*,-0.85,/
Cc1cc(C)nc(SCc2nnc(SCC(=O)Nc3c(C)cccc3C)o2)n1,/,/,/,0.67,0.98,/
CCOc1ccc2nc(SCC(=O)NC(=O)NCc3ccco3)[nH]c2c1,1.7,-3,3,-3,0.84,/
O=C1OC(c2ccccc2)=C/C1=C/N1CCCCC1,1,-1,31*,-0.47,1.3,/
CCOC(=O)[C@H](CCc1ccccc1)N[C@@H](C)C(=O)N1[C@H](C(=O)O)C[C@@H]2CCC[C@@H]21,/,/,/,0.66,0.39,/

# Compound activity deposited in PubChem by several laboratories.
